Measured values from PubChem BioAssay (NCATS).
Inconclusive results are not listed. The source made the active and inactive calls. Calls come from the whole dose curve; as a rule, active = well fitted inhibition curve with a large enough effect; inconclusive = small, poorly fitted or top-dose-only effect; inactive = flat fitted curve, though single readings scatter.

What was measured:
Test in all cases: qHTS profiling for inhibitors of Plasmodium falciparum proliferation (AID 504749); note: nearly all actives have a fitted effect of over 60% in size
Conditions in all cases: P. falciparum in erythrocytes, SYBR Green DNA, 72 h; series mostly up to 28.7 µM
CP191 = tested on: CP191
Method in brief: (§1)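 Parasite proliferation within erythrocytes, 72 h exposure. Endpoint: SYBR Green I fluorescence after overnight lysis at room temperature. Controls: 0.29 uM artemisinin, DMSO.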

CP192 = tested on: CP192
Method in brief: as §1

CP194 = tested on: CP194
Method in brief: as §1

CP201 = tested on: CP201
Method in brief: as §1

CP211 = tested on: CP211
Method in brief: as §1

CP215 = tested on: CP215
Method in brief: as §1

CP217 = tested on: CP217
Method in brief: as §1

CP237 = tested on: CP237
Method in brief: as §1

CP238 = tested on: CP238
Method in brief: as §1

CP247 = tested on: CP247
Method in brief: as §1

CP250 = tested on: CP250
Method in brief: as §1

CP252 = tested on: CP252
Method in brief: as §1

CP256 = tested on: CP256
Method in brief: as §1

CP260 = tested on: CP260
Method in brief: as §1

CP262 = tested on: CP262
Method in brief: as §1

CP265 = tested on: CP265
Method in brief: as §1

CP266 = tested on: CP266
Method in brief: as §1

CP268 = tested on: CP268
Method in brief: as §1

CP269 = tested on: CP269
Method in brief: as §1

Measured: Potency
Potency is the fitted concentration of half-maximal effect.

CC(=O)Oc1ccccc1C(=O)Nc1ncc([N+](=O)[O-])s1
active: CP237 12600 nM | CP260 8910 nM
inactive: all other assays above

CC(C)(Sc1cc(C(C)(C)C)c(O)c(C(C)(C)C)c1)Sc1cc(C(C)(C)C)c(O)c(C(C)(C)C)c1
active: CP260 3550 nM
not listed: CP237 | CP262
inactive: all other assays above

Cc1nnc(NS(=O)(=O)c2ccc(N)cc2)s1
inactive: all assays above

O=P(O)(O)C(O)(Cc1cccnc1)P(=O)(O)O
inactive: all assays above

CCn1cc(C(=O)O)c(=O)c2cc(F)c(N3CCNCC3)nc21
not listed: CP237 | CP252 | CP256 | CP260 | CP266 | CP269
inactive: all other assays above

CN(C)c1ccc(C(=C2C=CC(=[N+](C)C)C=C2)c2ccc(N(C)C)cc2)cc1
active: CP191 178 nM | CP192 757 nM | CP194 953 nM | CP201 1200 nM | CP211 151 nM | CP215 1510 nM | CP217 251 nM | CP237 199 nM | CP238 398 nM | CP247 355 nM | CP250 316 nM | CP252 224 nM | CP256 158 nM | CP260 224 nM | CP262 239 nM | CP265 316 nM | CP266 601 nM | CP268 849 nM | CP269 239 nM

NC(N)=NC(N)=NCCc1ccccc1
inactive: all assays above

CN(CCOc1ccc(CC2SC(=O)NC2=O)cc1)c1ccccn1 (centres undefined)
inactive: all assays above

CN1CCN(c2c(F)cc3c(=O)c(C(=O)O)cn4c3c2OCN4C)CC1
not listed: CP262
inactive: all other assays above

COc1ncnc(NS(=O)(=O)c2ccc(N)cc2)c1OC
inactive: all assays above

Cc1cccc(N(C)C(=S)Oc2ccc3ccccc3c2)c1
not listed: CP266
inactive: all other assays above

CCCc1nc(C)c2c(=O)[nH]c(-c3cc(S(=O)(=O)N4CCN(CC)CC4)ccc3OCC)nn12
not listed: CP237 | CP260 | CP266
inactive: all other assays above

COc1cc(NS(=O)(=O)c2ccc(N)cc2)nc(OC)n1
not listed: CP266
inactive: all other assays above

CC(C)NCC(O)c1ccc(NS(C)(=O)=O)cc1 (centres undefined)
inactive: all assays above

CCc1c2c(nc3ccc(OC(=O)N4CCC(N5CCCCC5)CC4)cc13)-c1cc3c(c(=O)n1C2)COC(=O)[C@]3(O)CC
not listed: CP266
inactive: all other assays above

CC1=NN(c2ccccc2)C(=O)C1
inactive: all assays above

CCN(C)C(=O)Oc1cccc([C@H](C)N(C)C)c1
inactive: all assays above

CC[C@H](NC(C)C)[C@H](O)c1ccc(O)c2[nH]c(=O)ccc12
inactive: all assays above

O=S(=O)(O)CCS
not listed: CP260
inactive: all other assays above

NC(=O)c1cccnc1
not listed: CP266
inactive: all other assays above

CC(C)(C#N)c1cc(Cn2cncn2)cc(C(C)(C)C#N)c1
inactive: all assays above

Nc1nc(N)c2nc(CNc3ccc(C(=O)NC(CCC(=O)O)C(=O)O)cc3)cnc2n1 (centres undefined)
inactive: all assays above

Cc1ccnc2c1NC(=O)c1cccnc1N2C1CC1
inactive: all assays above

CCOCC(O)COc1ccc(NC(=O)CC[S+](C)C)cc1 (centres undefined)
inactive: all assays above
